# Records with an inconclusive call do not appear. Entries that show only a call come without a potency. Active and inactive are the calls of the source. Unless noted, calls come from the whole dose curve; as a rule, active = well fitted curve in the direction sought with a large enough effect in the repeat runs; inconclusive = weak or mixed curves; inactive = no such curve, though single readings can be large; an effect the other way counts as inactive or inconclusive.
# Experiments:
# [1] = qHTS assay to identify small molecule antagonists of the vitamin D receptor (VDR) signaling pathway - cell viability counter screen (AID 743225); conditions: VDR-bla HEK293T viability, CellTiter-Glo luminescence, 16 h; series mostly up to 61 µM; note: nearly all actives have a fitted effect of over 50% in size
# Outline: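 Compounds were pinned onto VDR-bla HEK 293T cells together with 1-alpha,25-dihydroxyvitamin D3 at 3 nM final. After 16 h at 37C and 5% CO2 plus the reporter readout, cell viability was measured by CellTiter-Glo luminescence (30 min, room temperature).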
# [2] = qHTS assay to identify small molecule agonists of the NFkB signaling pathway - cell viability counter screen (AID 1159515; calls by dose curve; note: nearly all actives have a fitted effect of over 55% in size; note: potency is the fitted concentration of half-maximal effect); conditions: NFkB-bla ME-180 viability, CellTiter-Glo luminescence, 5 h; series mostly up to 61 µM
# Outline: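 Cells are seeded (2,000 NFkB-bla ME-180 per well), rested overnight, and dosed with DMSO-dissolved compounds for 5 hr at 37 C. Viability is then read by CellTiter-Glo luminescence after 30 min at room temperature.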
# [3] = qHTS assay to identify small molecule agonists of the endoplasmic reticulum stress response signaling pathway - cell viability counter screen (AID 1159517; calls by dose curve;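 note: HeLa cells carrying an ER stress response element beta-lactamase reporter; nearly all actives have a fitted effect of over 50% in size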); conditions: ESRE-bla HeLa viability, CellTiter-Glo luminescence, 5 h; series mostly up to 61 µM
# Outline: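 Cytotoxicity of test compounds toward ESRE-bla HeLa cells was assessed after 5 hr exposure. The luminescent CellTiter-Glo signal was measured 30 min after reagent addition.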
# [4] = qHTS assay to identify small molecule antagonists of the retinoid-related orphan receptor gamma (ROR-gamma) signaling pathway - cell viability counter screen (AID 1159520); conditions: Tet-on RORgamma CHO cells viability, ATP luminescence, 16 h; series mostly up to 92.4 µM; note: nearly all actives have a fitted effect of over 50% in size
# Outline: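 Tet-on ROR gamma CHO cells (1,000/well) were plated 4 hr, given compounds in DMSO for 2 hr at 37 C, then induced with 1 uM final doxycycline for 16 hr. Viability was read as ATP by CellTiter-Glo luminescence after 30 min.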
# [5] = qHTS assay to identify small molecule agonists of the AP-1 signaling pathway - cell viability counter screen (AID 1159525; calls by dose curve; note: nearly all actives have a fitted effect of over 55% in size; note: potency is the fitted concentration of half-maximal effect); conditions: ME-180 AP-1-bla cells viability, ATP luminescence, 5 h; series mostly up to 76.8 µM
# Outline: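 Each titration point was normalised to DMSO and tetra n-octyl ammonium bromide controls. The read was Cell Titer Glo luminescence after 30 min at RT, following 5 h compound exposure of ME-180 AP-1-bla cells at 37 °C.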
# [6] = qHTS assay to identify small molecule agonists of the RXR signaling pathway - cell viability counter screen (AID 1159529); conditions: RXR-alpha-bla HEK293T viability, CellTiter-Glo, 16 h; series mostly up to 76.8 µM; note: nearly all actives have a fitted effect of over 50% in size; note: potency is the fitted concentration of half-maximal effect
# Outline: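 Compounds dissolved in DMSO were pinned onto HEK 293T cells carrying a beta-lactamase reporter under RXR-alpha control and incubated 16 hr. Cytotoxicity was then quantified by CellTiter-Glo luminescence.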
# [7] = qHTS assay to identify small molecule antagonists of the retinoid acid receptor (RAR) signaling pathway - cell viability counter screen (AID 1159551); conditions: C3RL4 cells viability, ATP luminescence (CellTiter-Glo), 6 h; series mostly up to 92.4 µM; note: nearly all actives have a fitted effect of over 35% in size
# Outline: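 Cells (C3RL4) are plated, incubated overnight, dosed with compound in DMSO, then given retinol at 1 uM final. After 6 h at 37 C, CellTiter-Glo is added and luminescence read following 30 min at room temperature.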
# [8] = qHTS assay to identify small molecule antagonists of the retinoic acid receptor (RAR) signaling pathway (AID 1159552; note: nearly all actives have a fitted effect of over 50% in size; note: potency is the fitted concentration of half-maximal effect); conditions: C3RL4 RARE luciferase reporter, retinol-stimulated, 6 h; series mostly up to 92.4 µM
# Outline: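 Test chemicals and DMSO controls were pin-transferred onto C3RL4 cells a day after seeding; retinol (1 uM final) followed at once. Luminescent reporter output was quantified after 6 hr of co-incubation and 30 min with detection reagent.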
# [9] = qHTS assay to identify small molecule agonists of the retinoic acid receptor (RAR) signaling pathway (AID 1159553); conditions: C3RL4 RARE luciferase reporter, agonist, 6 h; series mostly up to 73.3 µM
# Outline: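 Seed C3RL4 reporter cells at 1,000 per well and incubate overnight at 37 C. Add compounds in DMSO, incubate 6 hr. Add luciferase reagent, wait 30 min at room temperature, read luminescence.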
# [10] = qHTS assay to identify small molecule antagonists of the estrogen related receptor (ERR) signaling pathway from Tox21 library - cell viability counter screen (AID 1224834); conditions: ERR reporter cells viability, CellTiter-Fluor, 17.5 h; series mostly up to 92.4 µM; note: nearly all actives have a fitted effect of over 30% in size; note: potency is the fitted concentration of half-maximal effect
# Outline: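 ERR cells, 2,000/well; 6 h settle at 37 C/5% CO2; pin-tool compound transfer in DMSO; 17.5 h at 37 C; CellTiter-Fluor, 30 min; fluorescence intensity.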
# [11] = target: Nuclear receptor ROR-gamma (Homo sapiens) (UniProt P51449); test: qHTS assay to identify small molecule antagonists of the retinoid-related orphan receptor gamma (ROR-gamma) signaling pathway (AID 1159521; note: nearly all actives have a fitted effect of over 50% in size; note: potency is the fitted concentration of half-maximal effect); conditions: Tet-on RORgamma CHO cells, RORE-luciferase, 16 h; series mostly up to 92.4 µM
# Outline: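 Test compounds were applied to Tet-on RORγ CHO cells 2 h ahead of doxycycline hyclate (1 uM final). Luciferase reporter activity was quantified by luminescence after 16 h at 37 C and 5% CO2.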
# [12] = qHTS assay to identify small molecule agonists of the AP-1 signaling pathway (AID 1159526; calls by dose curve); conditions: ME-180 (cervical carcinoma) AP-1-bla reporter, beta-lactamase FRET ratio, 5 h; series mostly up to 76.8 µM
# [13] = qHTS assay to identify small molecule antagonists of the estrogen related receptor (ERR) signaling pathway (AID 1224819); conditions: ERR reporter cell line, luciferase inhibition; series mostly up to 46.1 µM
# Outline: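 qHTS in ERR cells, 2,000/well, 1536 format. Cpd (DMSO) added after 6 h settle, 18 h 37 C. One-Glo luminescence, 30 min RT.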
# [14] = qHTS assay to identify small molecule agonists of the estrogen related receptor (ERR) signaling pathway (AID 1224820); conditions: ERR reporter cell line, luciferase agonist mode; series mostly up to 46.1 µM
# Outline: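 Following a 6 h settling period, 2,000 ERR cells per well receive DMSO-dissolved compounds by pin tool and incubate 18 h at 37 C; agonist activity is scored from One-Glo luminescence read 30 min post-addition.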
# [15] = system: estrogen-related receptor alpha (ERRalpha) with PGC-1alpha coactivator, human; test: qHTS assay to identify small molecule antagonists of the estrogen related receptor signaling pathway with the pleiotropic PPARgamma coactivator (PGC) (AID 1224821; calls by dose curve); conditions: ERR/PGC reporter cell line, luciferase, antagonist mode; series mostly up to 46.1 µM
# Outline: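 Screening used NTP's PGC/ERR cells, dosed via pin tool with compound in DMSO alongside positive and negative controls. After 18 h at 37 C, One-Glo reagent sat 30 min at room temperature before luminescence detection.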
# [16] = qHTS assay to identify small molecule agonists of the estrogen related receptor signaling pathway with the pleiotropic PPARgamma coactivator (PGC) (AID 1224823); conditions: ERR/PGC reporter cell line, luciferase agonist mode; series mostly up to 46.1 µM
# Outline: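 In this quantitative high-throughput screen, an 18 h, 37 C treatment of PGC/ERR cells with compounds in DMSO preceded a One-Glo luminescence read taken after 30 min at room temperature.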
# [17] = target: Retinoic acid receptor RXR-alpha (Homo sapiens) (UniProt P19793); test: qHTS assay to identify small molecule agonists of the RXR signaling pathway (AID 1159527; calls by dose curve; note: nearly all actives have a fitted effect of over 35% in size); conditions: HEK293T RXRa-UAS-bla, beta-lactamase ratio, 16 h; series mostly up to 76.8 µM
# Outline: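 Using 9-cis retinoic acid as the reference agonist, chemicals were tested in HEK 293T cells […] for 16 hr; substrate loading lasted 2 hr at room temperature.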
# Retinoic acid receptor RXR-alpha (Homo sapiens), sequence (P19793 whole entry, looked up): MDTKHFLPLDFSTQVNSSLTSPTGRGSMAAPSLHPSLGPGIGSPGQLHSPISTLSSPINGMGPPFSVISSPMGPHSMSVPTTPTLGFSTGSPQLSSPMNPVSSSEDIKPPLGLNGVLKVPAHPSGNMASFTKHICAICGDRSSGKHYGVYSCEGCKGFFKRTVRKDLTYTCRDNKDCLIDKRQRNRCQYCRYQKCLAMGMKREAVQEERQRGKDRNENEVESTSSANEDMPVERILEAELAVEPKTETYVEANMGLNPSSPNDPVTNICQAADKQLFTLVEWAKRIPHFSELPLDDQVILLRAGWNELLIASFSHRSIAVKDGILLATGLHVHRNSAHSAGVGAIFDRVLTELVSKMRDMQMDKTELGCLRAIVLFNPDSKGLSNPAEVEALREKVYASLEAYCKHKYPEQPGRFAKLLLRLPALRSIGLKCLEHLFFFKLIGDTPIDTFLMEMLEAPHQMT
SMILES,Potency [1],Potency [2],Potency [3],Potency [4],Potency [5],Potency [6],Potency [7],Potency [8],Potency [9],Potency [10],Potency [11],Potency [12],Potency [13],outcome [14],Potency [15],outcome [16],Potency [17]
CC(COCCO)OCCO (configuration not stated),inactive,inactive,inactive,inactive,inactive,inactive,inactive,inactive,inactive,inactive,–,–,–,–,–,–,–
CC(C)=CCC/C(C)=C/CC/C(C)=C/CO,inactive,inactive,inactive,inactive,–,–,inactive,68.6 µM (active),inactive,inactive,inactive,–,–,–,–,–,–
COc1cc(C(=O)OCCCN2CCCN(CCCOC(=O)c3cc(OC)c(OC)c(OC)c3)CC2)cc(OC)c1OC,–,inactive,inactive,–,inactive,inactive,inactive,13.3 µM (active),–,23.7 µM (active),inactive,inactive,inactive,inactive,inactive,inactive,–
C=C1C(=C/C=C2\CCC[C@]3(C)[C@@H]([C@H](C)/C=C/[C@@H](O)C4CC4)CC[C@@H]23)C[C@@H](O)C[C@@H]1O,–,inactive,inactive,inactive,–,23.9 µM (active),–,inactive,–,29.8 µM (active),13.3 µM (active),–,–,–,–,–,–
O=CC1CC=CCC1 (configuration not stated),inactive,inactive,inactive,inactive,inactive,inactive,–,inactive,–,inactive,–,inactive,–,–,–,–,inactive
CCCCCCCCCCCCCCCCCCOS(=O)(=O)O,–,43.6 µM (active),inactive,inactive,38.9 µM (active),43.6 µM (active),inactive,inactive,inactive,–,–,–,–,–,–,–,–
